{"source": "PubChem BioAssay AID817", "about": "(Emory University Molecular Libraries Screening Center, 2007)", "experiment": "growth rescue of sdo1-depleted yeast, primary screen, S. cerevisiae, bone marrow failure model (AID 817);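 also: z-score against mean and SD of all compound wells on the same plate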", "conditions": "S. cerevisiae sdo1-depleted JHY4D growth rescue, at 10 µM, stronger effect = higher value, pdr5 snq2 efflux-pump mutant strain", "key": {"[1]": {"conditions": "OD600, measured here: growth rescue at 24 h"}}, "note": "Hit rate of the full screen: of about 140,000 compounds, about 300 (0.21%) were called active.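 The calls were made as follows: active = z-score above 3 at both the 24 hr and the 30 hr optical density reads; inactive = the rest, inconclusive results apart.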 Many of the other results were omitted from the sample, so actives are more common in it than they were."}
{"smiles": "Cc1ccc(Nc2cc(C)nc3c(C)ccc([N+](=O)[O-])c23)cc1", "values": [{"measurement": "z-score", "setting": "OD600 30 h", "result": "-2.1 (inactive)"}, {"measurement": "z-score", "setting": "[1]", "result": -1.28}]}
{"smiles": "CC(C)(C)CC(C)(C)NCC(O)COCCOc1ccc(Br)cc1", "note": "(stereo not drawn)", "values": [{"measurement": "z-score", "setting": "OD600 30 h", "result": "-1.47 (inactive)"}, {"measurement": "z-score", "setting": "[1]", "result": -1.24}]}
{"smiles": "Cc1cc(C)cc(NC(=S)NCc2ccc(F)cc2)c1", "values": [{"measurement": "z-score", "setting": "OD600 30 h", "result": "-0.44 (inactive)"}, {"measurement": "z-score", "setting": "[1]", "result": -0.91}]}
{"smiles": "O=C(NNC1=NCCC1)c1cccc(S(=O)(=O)N2CCCCC2)c1", "values": [{"measurement": "z-score", "setting": "OD600 30 h", "result": "1.39 (inactive)"}, {"measurement": "z-score", "setting": "[1]", "result": 1.17}]}
{"smiles": "COc1ccc(-c2csc(NC(=O)COC(=O)c3ccc(Br)o3)n2)cc1", "values": [{"measurement": "z-score", "setting": "OD600 30 h", "result": "1.63 (inactive)"}, {"measurement": "z-score", "setting": "[1]", "result": 1.52}]}
{"smiles": "CCN(CC)S(=O)(=O)c1cc([N+](=O)[O-])ccc1N=Nc1c(O)n(C)c2ccccc12", "values": [{"measurement": "z-score", "setting": "OD600 30 h", "result": "-0.62 (inactive)"}, {"measurement": "z-score", "setting": "[1]", "result": 0.64}]}
{"smiles": "CN1CCN(C(=O)/C(=C\\c2cccs2)NC(=O)c2cccs2)CC1", "values": [{"measurement": "z-score", "setting": "OD600 30 h", "result": "0.48 (inactive)"}, {"measurement": "z-score", "setting": "[1]", "result": 0.2}]}
{"smiles": "CCOc1ccc(C(=O)NC(=S)Nc2ccc(N3CCOCC3)c(Cl)c2)cc1[N+](=O)[O-]", "values": [{"measurement": "z-score", "setting": "OD600 30 h", "result": "-1.76 (inactive)"}, {"measurement": "z-score", "setting": "[1]", "result": -1.28}]}
{"smiles": "CCCCC(=O)N/N=C(\\C)CC(=O)Nc1cc(Cl)ccc1OC", "values": [{"measurement": "z-score", "setting": "OD600 30 h", "result": "0.09 (inactive)"}, {"measurement": "z-score", "setting": "[1]", "result": -0.2}]}
{"smiles": "COc1cc(OC)nc(S(C)(=O)=O)n1", "values": [{"measurement": "z-score", "setting": "OD600 30 h", "result": "3.91 (active)"}, {"measurement": "z-score", "setting": "[1]", "result": 4.26}]}
{"smiles": "COCCn1c(=O)[nH]c(=O)c2cc(C(=O)c3cc(OC)ccc3O)cnc21", "values": [{"measurement": "z-score", "setting": "OD600 30 h", "result": "0.16 (inactive)"}, {"measurement": "z-score", "setting": "[1]", "result": 0.23}]}
{"smiles": "Cc1[nH]c2ccccc2c1C(=O)COC(=O)C(C)C", "values": [{"measurement": "z-score", "setting": "OD600 30 h", "result": "0.17 (inactive)"}, {"measurement": "z-score", "setting": "[1]", "result": -0.5}]}
{"smiles": "O=C(O)c1ccc(N=NN2CCOCC2)cc1", "values": [{"measurement": "z-score", "setting": "OD600 30 h", "result": "-0.02 (inactive)"}, {"measurement": "z-score", "setting": "[1]", "result": -0.59}]}
{"smiles": "CCc1cccc(CC)c1NC(=S)NCc1ccc2[nH]c(C)cc2c1", "values": [{"measurement": "z-score", "setting": "OD600 30 h", "result": "-0.04 (inactive)"}, {"measurement": "z-score", "setting": "[1]", "result": 0.97}]}
{"smiles": "O=C(/C=C/c1cccc([N+](=O)[O-])c1)NCCSCc1ccco1", "values": [{"measurement": "z-score", "setting": "OD600 30 h", "result": "-0.03 (inactive)"}, {"measurement": "z-score", "setting": "[1]", "result": -0.07}]}
{"smiles": "O=C(c1ccc(S(=O)(=O)c2ccccc2)cc1)N1CCCCCC1", "values": [{"measurement": "z-score", "setting": "OD600 30 h", "result": "1.85 (inactive)"}, {"measurement": "z-score", "setting": "[1]", "result": 2.69}]}
{"smiles": "COCCOC(=O)c1c(C)oc2cc(Br)c(OCC(N)=O)cc12", "values": [{"measurement": "z-score", "setting": "OD600 30 h", "result": "0.6 (inactive)"}, {"measurement": "z-score", "setting": "[1]", "result": 0.18}]}
{"smiles": "CS(=O)(=O)N(Cc1ccccc1)c1ccc(C(=O)NN=C2CCCCCC2)cc1", "values": [{"measurement": "z-score", "setting": "OD600 30 h", "result": "-0.22 (inactive)"}, {"measurement": "z-score", "setting": "[1]", "result": -0.83}]}
{"smiles": "COc1ccc(-c2nnco2)cc1OC", "values": [{"measurement": "z-score", "setting": "OD600 30 h", "result": "12.4 (active)"}, {"measurement": "z-score", "setting": "[1]", "result": 7.83}]}
{"smiles": "COc1ccc2c(CN3CCN(S(=O)(=O)c4cccs4)CC3)cc(=O)oc2c1", "values": [{"measurement": "z-score", "setting": "OD600 30 h", "result": "-1.29 (inactive)"}, {"measurement": "z-score", "setting": "[1]", "result": -1.27}]}
{"smiles": "COc1ccc(C)cc1Nc1nc(-c2c(C)[nH]c3ccccc23)cs1", "values": [{"measurement": "z-score", "setting": "OD600 30 h", "result": "-0.39 (inactive)"}, {"measurement": "z-score", "setting": "[1]", "result": -0.09}]}
{"smiles": "COc1ccccc1OCc1ccc(C(=O)N2CCN(C)CC2)o1", "values": [{"measurement": "z-score", "setting": "OD600 30 h", "result": "0.86 (inactive)"}, {"measurement": "z-score", "setting": "[1]", "result": 0.24}]}
{"smiles": "O=C(/C=C/c1ccccc1[N+](=O)[O-])NCC1CCCO1", "note": "(stereo not drawn)", "values": [{"measurement": "z-score", "setting": "OD600 30 h", "result": "1.67 (inactive)"}, {"measurement": "z-score", "setting": "[1]", "result": 2.05}]}
{"smiles": "CCOC(=O)c1c(NC(=S)Nc2ccccc2C)sc2c1CCC2", "values": [{"measurement": "z-score", "setting": "OD600 30 h", "result": "-0.66 (inactive)"}, {"measurement": "z-score", "setting": "[1]", "result": 0.75}]}
{"smiles": "COc1ccc(OCC(O)CNC(=O)Nc2ccc(Cl)cc2)cc1", "note": "(stereo not drawn)", "values": [{"measurement": "z-score", "setting": "OD600 30 h", "result": "0.9 (inactive)"}, {"measurement": "z-score", "setting": "[1]", "result": 0.68}]}
{"smiles": "S=C(NCCc1ccccc1)NCc1ccccc1Cl", "values": [{"measurement": "z-score", "setting": "OD600 30 h", "result": "-1.82 (inactive)"}, {"measurement": "z-score", "setting": "[1]", "result": -1.22}]}
{"smiles": "Cc1[nH]c2ccccc2c1C(=O)CSCC(=O)O", "values": [{"measurement": "z-score", "setting": "OD600 30 h", "result": "10.5 (active)"}, {"measurement": "z-score", "setting": "[1]", "result": 8.73}]}
{"smiles": "Cc1cc(OCCN2CCCC2)cc(C(C)C)c1", "values": [{"measurement": "z-score", "setting": "OD600 30 h", "result": "-1.32 (inactive)"}, {"measurement": "z-score", "setting": "[1]", "result": -1.82}]}
{"smiles": "CCOc1ccc(S(=O)(=O)N/N=C(\\C)c2ccc(Cl)c(Cl)c2Cl)cc1", "values": [{"measurement": "z-score", "setting": "OD600 30 h", "result": "1.17 (inactive)"}, {"measurement": "z-score", "setting": "[1]", "result": 1.85}]}
{"smiles": "NC(=S)N/N=C/c1coc2cc(Cl)ccc2c1=O", "values": [{"measurement": "z-score", "setting": "OD600 30 h", "result": "-1.25 (inactive)"}, {"measurement": "z-score", "setting": "[1]", "result": -1.16}]}
{"smiles": "c1ccc(C2CNCc3c2ccc2ccccc32)cc1", "note": "(stereo not drawn)", "values": [{"measurement": "z-score", "setting": "OD600 30 h", "result": "-0.88 (inactive)"}, {"measurement": "z-score", "setting": "[1]", "result": -1.37}]}
{"smiles": "Oc1c(Br)cccc1/C=N/Nc1c(F)c(F)c(F)c(F)c1F", "values": [{"measurement": "z-score", "setting": "OD600 30 h", "result": "-1.2 (inactive)"}, {"measurement": "z-score", "setting": "[1]", "result": -1.07}]}
{"smiles": "COc1ccc(C(C[N+](=O)[O-])n2nc(C)cc2C)cc1", "note": "(stereo not drawn)", "values": [{"measurement": "z-score", "setting": "OD600 30 h", "result": "-2.03 (inactive)"}, {"measurement": "z-score", "setting": "[1]", "result": -0.33}]}
{"smiles": "CCOC(=O)C(C)Sc1nnc(CSc2nc3nc(C)cc(C)n3n2)o1", "note": "(stereo not drawn)", "values": [{"measurement": "z-score", "setting": "OD600 30 h", "result": "0.4 (inactive)"}, {"measurement": "z-score", "setting": "[1]", "result": 0.13}]}
{"smiles": "CC(Oc1ccccc1F)C(=O)NN", "note": "(stereo not drawn)", "values": [{"measurement": "z-score", "setting": "OD600 30 h", "result": "-0.12 (inactive)"}, {"measurement": "z-score", "setting": "[1]", "result": -0.98}]}
{"smiles": "CCOC(=O)C1=C(c2ccc(OC)cc2)C(=O)c2ccccc2C1=O", "values": [{"measurement": "z-score", "setting": "OD600 30 h", "result": "-1.39 (inactive)"}, {"measurement": "z-score", "setting": "[1]", "result": -0.65}]}
{"smiles": "COc1cc(/C=C/CO)cc(OC)c1O[C@@H]1O[C@H](CO)[C@@H](O)[C@H](O)[C@H]1O", "values": [{"measurement": "z-score", "setting": "OD600 30 h", "result": "0.24 (inactive)"}, {"measurement": "z-score", "setting": "[1]", "result": 0.99}]}
{"smiles": "Cc1ccccc1C1=NC(C(F)(F)F)(C(F)(F)F)c2c(n(-c3ccc(F)cc3)c(=O)[nH]c2=O)N1", "values": [{"measurement": "z-score", "setting": "OD600 30 h", "result": "0.91 (inactive)"}, {"measurement": "z-score", "setting": "[1]", "result": 1.23}]}
{"smiles": "Cc1ccccc1NC(=S)N(CCCN1CCOCC1)Cc1cccs1", "values": [{"measurement": "z-score", "setting": "OD600 30 h", "result": "0.26 (inactive)"}, {"measurement": "z-score", "setting": "[1]", "result": 0.42}]}
